Laboratory results as given in PubChem BioAssay AID720700 (The Scripps Research Institute Molecular Screening Center, 2013).
Out of some 370,000 compounds screened, about 3,100 (0.84%) were called active. For the sample, actives were picked, then their nearest neighbours and some compounds at random. Values without a mark were called inactive. Cut-off read from the data, not from the text of the source: active = inhibition above about 9.5%; inactive = the rest.

What follows are compounds tested against 1-phosphatidylinositol 4,5-bisphosphate phosphodiesterase gamma-1 (Homo sapiens) (UniProt P19174) (assay: PLC-gamma1 enzyme inhibitors, primary screen, biochemical, fluorescence, purified enzyme (AID 720700)). Settings: purified PLC-gamma1, fluorogenic substrate, at 12.2 µM, hits give high values.
1-phosphatidylinositol 4,5-bisphosphate phosphodiesterase gamma-1 (Homo sapiens), sequence (P19174 whole entry, looked up): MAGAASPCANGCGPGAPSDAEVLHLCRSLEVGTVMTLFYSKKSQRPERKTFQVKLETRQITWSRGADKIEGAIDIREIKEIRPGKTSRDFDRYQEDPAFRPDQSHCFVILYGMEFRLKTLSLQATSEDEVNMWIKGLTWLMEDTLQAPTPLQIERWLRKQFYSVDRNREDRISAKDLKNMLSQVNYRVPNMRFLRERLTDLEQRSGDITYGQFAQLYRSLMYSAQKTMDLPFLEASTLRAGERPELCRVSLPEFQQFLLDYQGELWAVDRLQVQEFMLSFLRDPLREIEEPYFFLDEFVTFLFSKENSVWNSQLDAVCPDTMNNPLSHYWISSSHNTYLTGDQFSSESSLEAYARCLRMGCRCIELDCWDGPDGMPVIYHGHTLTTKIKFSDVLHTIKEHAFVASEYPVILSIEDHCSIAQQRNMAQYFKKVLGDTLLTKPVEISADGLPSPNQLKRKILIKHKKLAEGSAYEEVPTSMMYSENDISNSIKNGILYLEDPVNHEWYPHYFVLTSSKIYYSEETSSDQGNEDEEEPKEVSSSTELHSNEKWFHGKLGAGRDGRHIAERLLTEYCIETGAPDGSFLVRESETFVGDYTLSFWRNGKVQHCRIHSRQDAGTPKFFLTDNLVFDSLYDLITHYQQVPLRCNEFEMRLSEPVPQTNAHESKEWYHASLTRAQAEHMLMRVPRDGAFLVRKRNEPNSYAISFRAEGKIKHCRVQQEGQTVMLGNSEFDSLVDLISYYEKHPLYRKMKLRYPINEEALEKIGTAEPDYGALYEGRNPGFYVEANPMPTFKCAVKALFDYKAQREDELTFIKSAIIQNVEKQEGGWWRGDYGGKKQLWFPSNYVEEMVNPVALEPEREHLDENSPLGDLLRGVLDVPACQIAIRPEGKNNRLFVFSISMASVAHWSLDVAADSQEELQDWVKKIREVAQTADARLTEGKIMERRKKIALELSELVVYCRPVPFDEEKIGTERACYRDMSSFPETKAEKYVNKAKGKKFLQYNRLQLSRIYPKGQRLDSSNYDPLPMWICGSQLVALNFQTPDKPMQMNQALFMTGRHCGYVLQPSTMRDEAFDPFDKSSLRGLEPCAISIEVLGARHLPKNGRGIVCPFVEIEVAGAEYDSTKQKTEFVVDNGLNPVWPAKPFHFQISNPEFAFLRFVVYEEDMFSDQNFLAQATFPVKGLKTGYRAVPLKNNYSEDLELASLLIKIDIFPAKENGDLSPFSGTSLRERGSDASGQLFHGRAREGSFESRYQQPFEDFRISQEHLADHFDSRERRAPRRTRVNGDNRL

SMILES	inhibition
CCOC(=O)[C@]12CCCCC/C=C\1N(Cc1ccc(OC)cc1)C(=O)[C@H]2CC(=O)NCc1ccc(C)o1	0.82%
CCCc1nc2oc3c(OCC)ncnc3c2c2c1COC(C)(C)C2	2.49%
COc1cccc(C(=O)CC(=O)C(=O)Nc2ccc([N+](=O)[O-])cc2C)c1	-0.82%
CN(C)S(=O)(=O)c1cccc(NC(=O)COC(=O)C2(c3ccccc3F)CCCC2)c1	11.9% (active)
COc1ccc(C(C)=O)cc1COc1ccc(Cl)c(C)c1	2.04%
O=CN1CCN(C(=O)c2ccc3c(c2)OCO3)CC1	0.54%
CCOc1c(Br)cc(/C=C2\C(=O)N(CCC#N)N=C2C)cc1OC	24.6% (active)
O=C(CSc1nc2ccccc2n1Cc1ccccc1Cl)N/N=C\c1c[nH]c2ccccc12	1.37%
C=CCN1C(=O)[C@@H](CC(=O)N2CCN(C(=O)OCC)CC2)[C@]2(C(=O)OCC)CCCCC/C=C/12	-1.67%
COC(=O)NNC1=CC(=O)CC(C)(C)C1	-1.76%
O=C(CSc1ncn[nH]1)Nc1nsc(-c2ccccc2)n1	-3.65%
COc1cc(NC(=O)COC(=O)c2ccc([N+](=O)[O-])s2)cc(OC)c1OC	16.4% (active)
O=C(CSc1nnc(-c2ccccc2)n1Cc1ccco1)Nc1ccccc1-c1ccccc1	8.54%
O=C1/C(=C\c2ccsc2)NC(=S)N1c1ccccc1	9.99% (active)
CCN(CC)C(=O)CC[C@H]1CC[C@]2(CCCN(Cc3ccc(Cl)cc3)C2)O1	3.26%
COc1cccc(/C=C2\CC3(OC(C)=O)CCCN2C3)c1 (stereo not drawn)	-1.03%
Cc1ccc(C(=O)N2CCCC2)c(F)c1F	2.59%
CN(CC(=O)NC1CCCCC1)S(=O)(=O)c1cccc2cccnc12	-1.31%
Cc1cc(=O)[nH]c(SCC(=O)Nc2ccc(F)cc2F)n1	0.36%
CC(C)CNc1cccc2c1S(=O)(=O)N(Cc1cn(Cc3ccc(Cl)cc3)nn1)Cc1ccccc1O2	-48.8%
O=C(/C=C/c1c(F)cccc1Cl)Nc1nn[nH]n1	12.5% (active)
CC1(C)CC(=O)C=C(NC2CC(C)(C)NC(C)(C)C2)C1	9.6% (active)

SMILES	inhibition
CC(C)CC1C(=O)N(Cc2cn(CC3CCCCC3)nn2)CCS(=O)(=O)N1Cc1ccc(-c2ccc(Cl)cc2)cc1 (stereo not drawn)	1.82%
CCc1c(C)nc(SCC(=O)NC2CCCC2)[nH]c1=O	0.69%
CSc1ccccc1NC(=O)Cc1ccc(Br)cc1	3.58%
Fc1ccccc1C(c1nnnn1Cc1ccc2c(c1)OCO2)N1CCN(Cc2ccccc2)CC1 (stereo not drawn)	0.65%
CC(C)N1CCCCC(NC(=O)c2ccc3ccccc3c2)C1=O (stereo not drawn)	-1.22%
CCC[C@H]1C(=O)CC[C@@]23CCCN2C(=O)CCC[C@@H]13	-1.51%
COC(=O)c1ccc(CSc2nnc(N)s2)o1	-0.29%
O=C(CSc1nnc(-c2ccncc2)n1-c1ccc(Cl)cc1)Nc1ccc(C(=O)O)cc1	-0.57%
O=C(NCc1ccccc1)[C@H]1CCCN1C(=O)[C@H]1CCCN1C(=O)c1cc(F)cc(F)c1	0.04%
O=S1(=O)c2c(cccc2N2CCSCC2)Oc2ccccc2CN1Cc1cn(Cc2ccc(F)cc2)nn1	-5.24%
COc1ccc(C(=O)OCC(=O)Nc2ccc3[nH]c(=O)[nH]c3c2)c(OC)c1OC	4.24%
O=C(CCl)NC1CCCCN(Cc2cccc(C(F)(F)F)c2)C1=O (stereo not drawn)	-1.65%
CN(C(=O)c1ccc(NC(=O)Cc2cccc(NC(=O)C3CCN(C(=O)c4ccccc4)CC3)c2)cc1)C1CC1	10.7% (active)
Cc1ccc(-c2nnc(SCC(=O)Nc3ccc(Oc4ccccc4)cc3)n2Cc2ccco2)cc1	-3.01%
O=C(NNC(=O)C1C2CCC(C2)C1C(=O)O)c1ccc(Cl)cc1 (stereo not drawn)	1.22%
O=C(CSc1nnc(-c2ccccn2)n1-c1ccccc1)Nc1ccc2cn[nH]c2c1	3.11%
CCOC(=O)Nc1ccc(NC(=O)OCC)cc1	11.8% (active)
Cc1ccccc1C(=O)Nc1ccccc1Sc1ccccc1	10.7% (active)
O=C(CSc1ccccc1)Nc1cccc(S(=O)(=O)N2CCOCC2)c1	11.5% (active)
CS(=O)(=O)N(CC(O)Cn1c2ccccc2c2ccccc21)c1cccc2ccccc12 (stereo not drawn)	-10.8%
Cc1[nH]c(C)c(S(=O)(=O)N2CCN(c3cccc(C(F)(F)F)c3)CC2)c1C(=O)N1CCCCC1	0.49%
CCOC(=O)C1=C(C)NC2=C(C(=O)CC(C)(C)C2)C1c1ccc2c(c1)OCO2 (stereo not drawn)	-75.8%

SMILES	inhibition
O=S(=O)(Nc1ncccn1)c1ccc(NS(=O)(=O)c2cccc(Cl)c2Cl)cc1	4.05%
CCCCNC(=O)C[C@@H]1C(=O)N(CCc2ccc(Cl)cc2)C2=CCCC[C@]21C(=O)OCC	1.96%
COc1ccnc(NC(=S)N2CCN(c3ncc(C(F)(F)F)cc3Cl)CC2)c1	4.36%
O=C(NCCCN1CCCCCC1)C1CC(=O)N(C2CCCC2)C1 (stereo not drawn)	-1.08%
COCCNC(=O)C(c1ccc(C)cc1)N(C(=O)CCC(=O)Nc1ccccn1)c1cccc(C)c1 (stereo not drawn)	5.63%
COc1ccc(C(=O)OCCN2CCN(C3CN(Cc4cn(Cc5ccccc5F)nn4)S(=O)(=O)C3)CC2)cc1OC (stereo not drawn)	-0.1%
Cc1[nH]c(C)c(S(=O)(=O)N2CCN(c3cccc(C(F)(F)F)c3)CC2)c1C(=O)N1CCCC1	0.67%
CN(CCO)Cc1csc2ccc(Br)cc12	1.91%
Cc1ccc(C(=O)N(Cc2ccccn2)CC2CCCO2)cc1 (stereo not drawn)	0.65%
O=C(Nc1nc2ccc(Cl)cc2s1)c1cc(-c2ccc(Cl)cc2)nc2ccccc12	6.56%
CC(=O)c1c(C)[nH]c(C(=O)OCC(=O)Nc2sc3c(c2C#N)CCCC3)c1C	-7.9%
CNC(=O)n1ccc(C(=O)N2CCCCC2)n1	9.53% (active)
NC1=NN(c2cccc(C(=O)O)c2)C(=O)C1	18.9% (active)
O=C(CSc1nnc(-c2ccncc2)n1C1CCCCC1)Nc1ccccc1	10.2% (active)
CCOc1ccc(-n2c(SCC(=O)Nc3cc(C)c(NC(=O)c4ccccc4)cc3OC)nnc2-c2cccc(Cl)c2)cc1	-13.8%
COc1ccc(C2CC=C(C(=O)O)C(c3ccccc3F)N2S(=O)(=O)c2ccc(C)cc2)cc1OC (stereo not drawn)	-0.05%
CN(CC(=O)NC1CCN(Cc2ccccc2)CC1)S(=O)(=O)c1ccc(Cl)s1	6.37%
Cc1ccc(CN2CC(C(=O)NNC(=O)Cn3ccc(C(F)(F)F)n3)CC2=O)cc1 (stereo not drawn)	2.76%
O=C1c2ccccc2S(=O)(=O)N1CC(O)Cn1c2ccccc2c2ccccc21 (stereo not drawn)	15.2% (active)
COc1cc(/C=C/C(=O)n2cnc3ccccc32)cc(OC)c1OC	-0.84%
CSc1ccc(C=Nn2c(-c3ccc(F)cc3)n[nH]c2=S)cc1	3.12%
O=C(O)C1CCCCC1C(=O)N1CCN(S(=O)(=O)c2ccc(F)cc2)CC1 (stereo not drawn)	4.99%

SMILES	inhibition
CC12c3ccccc3C(c3ccccc31)C1C(=O)N(Cc3cccnc3)C(=O)C12 (stereo not drawn)	1.04%
O=C1NC2(CCCCC2)N=C1c1ccccc1	10.4% (active)
CCOC(=O)C(=O)N(Cc1ccccc1)c1ccccc1C(=O)Nc1cc(OC)ccc1OC	2.22%
Cc1ccc(C)c(N2CCN(S(=O)(=O)c3c(C)[nH]c(C)c3C(=O)N3CCCC3)CC2)c1	17% (active)
Cc1ccccc1NC(=O)COC(=O)c1ccc(Sc2ncn[nH]2)c([N+](=O)[O-])c1	-0.83%
CCCC[C@H](C(=O)N(CC)c1ccccc1)[C@@H](O)c1ccc2ccccc2c1	2.96%
O=[N+]([O-])c1cc(S(=O)(=O)N2CCCC2)ccc1NN=C1CCCC1	7.15%
Cc1cc(NS(=O)(=O)c2ccc(NC(=O)CSc3nnc(SCc4ccc(F)cc4)s3)cc2)nc(C)n1	6.25%
CC(=O)C1=C(O)C(=O)N(c2ccc(Br)cc2)C1c1ccc([N+](=O)[O-])cc1 (stereo not drawn)	2.17%
COC(=O)[C@]12C[C@H](CC(=O)N3CCN(C(=O)C4CC4)CC3)C(=O)N(CCC3=CCCCC3)C1=C[C@H](C(C)C)O[C@@H]2C1CC1	-0.79%
CC1(C)Cc2nc3sc4c(SCC(=O)NC(c5ccccc5)c5ccccc5)ncnc4c3cc2CO1	-1.56%
CCCCc1nc2ccccc2c(NC(=O)CN2CCN(C)CC2)c1CCC	31.4% (active)
C=CC[C@@H](CC(=O)NCCO)C(=O)N[C@H](C)COC(=O)[C@@H](CC=C)CC(=O)OC(C)(C)C	9.97% (active)
CCn1c(=O)n2n(c1=O)[C@@]1(C=C3CCCC[C@H]32)N=C(NC(=O)c2ccccc2)N(Cc2ccccc2)[C@H]1Cc1ccccc1	-12.3%
COc1ccc([C@H]2OC(=O)C[C@H]2C(=O)N2CCN(c3ccccc3F)CC2)cc1OC	0.67%
C=C(C)C1CC23C(=O)C4(C(=O)c5ccccc5)C[C@@]5(C)CCC(CC2C1(C)C)(C4=O)C35OC (stereo partly drawn)	-0.5%
N[C@@H](Cc1ccccc1)C(=O)N1CCC[C@@H]1C(=O)N1CCC2CCN(S(=O)(=O)c3ccccc3)CC21 (stereo partly drawn)	1.45%
Cc1cccc([C@@H]2[C@@H]3C(=O)N(Cc4ccccc4)C(=O)[C@@H]3[C@]3(Cc4ccc(Cl)cc4)C(=O)N(c4cccc(Cl)c4)C(=O)N23)c1	11.3% (active)
COCCCNC(=O)C1CC(=O)N(CCc2ccccc2)C1 (stereo not drawn)	7.12%
CCCCOCCCNC(=O)C[C@H]1C[C@@]2(C(=O)OC)C(=C[C@H](COCc3ccccc3)O[C@@H]2C)N(Cc2cccc3ccccc23)C1=O	2.09%
Cc1c[nH]c2cccc(-c3ccc(Cl)cc3)c12	-12%
CCOC(=O)[C@]12CCCC=C1N(Cc1ccc(OC)cc1)C(=O)[C@@H]2CC(=O)NCc1cccs1	0.39%
